Measured values taken from ChEMBL document CHEMBL1201862, “PubChem BioAssay data set” (2004).
About 3,200 (6%) of roughly 53,000 sequences were called active. The sample holds actives, similar sequences and a random draw of the others, so the mix is not that of the screen. Cut-off read from the data, not from the text of the source: active = GI50 up to about 1.1 µM and inactive = higher. Results with a measured potency or affinity are listed apart.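 Where inhibition never reached the appropriate level, the endpoint shown equals the highest concentration tested. Otherwise, values were interpolated linearly from a five-concentration, 48-hour dose response in 96-well plates. At the GI50, growth is halved.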

These substances were tested on HCC 2998 (assay: NCI tumour cell line growth inhibition, 48 h).

Row | Substance | GI50 [µM]
1 | CISPLATIN, CHEMBL11359 | 5.4
2 | [Bis(aminomethyl)tetramethylenesilane]dichloropaltinum(II), CHEMBL2146205 | 25.4
3 | [Bis(aminomethyl)dimethylsilane]tetrachloroplatinum(IV), CHEMBL2146190 | 6.78
4 | [Bis(aminomethyl)tetramethylenesilane]tetrachloropaltinum(IV), CHEMBL2146189 | 0.682
5 | [Bis(aminomethyl)pentamethylenesilane]tetrachloropaltinum(IV), CHEMBL2146204 | 0.313
6 | [Bis(aminomethyl)ethylmethylsilane]tetrachloroplatinum(IV), CHEMBL2146192 | 2.38
7 | [Bis(aminomethyl)dimethylsilane]dichloroplatinum (II), CHEMBL2146201 | 10
8 | mu-(1,7-nanodiamine-N,N')bis-(cis-aminedichloroplatimum (II)), CHEMBL2146215 | 24
9 | [Bis(aminomethyl)pentamethylenesilane]dichloropaltinum(II), CHEMBL2146202 | 3.52
